{"source": "PubChem BioAssay (Tox21)", "note": "Inconclusive results are not listed. A number with no mark means an inactive call. Calls come from the whole dose curve; as a rule, active = well fitted activation curve with a large enough effect in the signal ratio in the repeat runs (not every such curve was filed as active); inconclusive = weak or mixed curves; inactive = flat fitted curve, though single readings scatter; the % refers to the signal ratio. % is set by controls: 0 for no effect and ±100 for the full control effect.", "data": [{"test": "qHTS assay to identify small molecule agonists of the hypoxia (HIF-1) signaling pathway (AID 1224846)", "conditions": "HRE-bla ME-180 cells, beta-lactamase ratio, 17 h; series mostly up to 76.8 µM; activation: at the top concentration", "excerpt": "U.S. Tox21 Program National Center for Advancing Translational Sciences [NCATS] NIH Chemical Genomics Center [NCGC] U.S. Environmental Protection Agency [EPA] National Institutes of Environmental Health Sciences [NIEHS] National Toxicology Program [NTP] U.S. Food and Drug Administration [FDA] Tox21 Assay Overview: Hypoxia-inducible factor-1 (HIF-1) is the major hypoxia-regulated transcription factor that controls cellular responses to low oxygen concentration. HIF-1 is composed of two subunits: hypoxia responsive HIF-1-alpha and constitutively expressed HIF-1-beta, which is also known as aryl hydrocarbon receptor nuclear translocator. During hypoxic conditions, HIF-1-alpha heterodimerizes with HIF-1-beta and translocates into the nucleus where the HIF-1 complex binds to the hypoxia-response element (HRE) and activates expression of target genes such as VEGF (vascular endothelial growth factor). The HIF-1 pathway is essential to normal growth and development, and is involved in the pathophysiology of cancer, inflammation, and ischemia. Using a beta-lactamase reporter-gene under control of the hypoxia response element, a cell-based assay [CellSensor(TM) HRE-bla ME-180 from Life Technologies, Carlsbad, CA] was used to measure hypoxia-induced signaling. Tox21 10K library compounds were measured for their ability to induce the reporter gene activity.\nTox21 Assay Protocol Summary: HRE-bla ME-180 cells were dispensed at 2,000 cells per well in 6 uL of assay medium containing 0.5% dialyzed FBS into black wall/clear-bottom 1536-well plates using a Multidrop Combi (Thermo Scientific, Waltham, MA) dispenser. After the assay plates were incubated at 37C and 5% CO2 for 5 hrs, 23 nL of compounds dissolved in DMSO, positive controls or DMSO only was transferred to each well of the assay plate using a Pintool station (Kalypsys, San Diego, CA). The assay plates were incubated at 37C and 5% CO2 for 17 hrs. One uL of LiveBLAzerTM B/G FRET substrate (CCF4-AM) (Life Technologies) was added to each well using a Flying Reagent Dispenser (Aurora Discovery, San Diego, CA).", "values": [{"compound": "CC(C)(C)c1cc(CCC(=O)NN)cc(C(C)(C)C)c1O", "activation": "0.58%"}, {"compound": "COCCOCCOCCOCCOCCO", "activation": "0.476%"}, {"compound": "C=C1CC/C=C(\\C)CC[C@@H]2[C@@H]1CC2(C)C", "activation": "1.48%"}, {"compound": "CN(CCOc1ccc(NS(C)(=O)=O)cc1)CCc1ccc(NS(C)(=O)=O)cc1", "activation": "-1.21% [at 35.5 µM]"}, {"compound": "Cc1cccc(C)c1NC(=O)c1ccccc1C(=O)O", "activation": "-0.534% [at 35.5 µM]"}, {"compound": "O=S(=O)(O)CCN1CCN(CCO)CC1", "activation": "-0.476%"}, {"compound": "COc1ccc(-c2cc(=O)c3c(O)cc(O[C@@H]4O[C@H](CO[C@@H]5O[C@@H](C)[C@H](O)[C@@H](O)[C@H]5O)[C@@H](O)[C@H](O)[C@H]4O)cc3o2)cc1O", "activation": "-1.1% [at 35.5 µM]"}, {"compound": "O=C(O)CCSSCCC(=O)O", "activation": "0.197%"}, {"compound": "O=C(O)Cc1ccc(Cl)cc1Cl", "activation": "-1.11%"}, {"compound": "O=C(NCCc1c[nH]c2ccccc12)c1cccnc1", "activation": "-0.628% [at 35.5 µM]"}, {"compound": "CC(C)C[C@H](NC(=O)CNC(=O)[C@H](Cc1ccc(O)cc1)NC(=O)[C@H](CO)NC(=O)[C@H](Cc1c[nH]c2ccccc12)NC(=O)[C@H](Cc1cnc[nH]1)NC(=O)[C@@H]1CCC(=O)N1)C(=O)N[C@@H](CCCN=C(N)N)C(=O)N1CCC[C@H]1C(=O)NCC(N)=O", "note": "(stereo in doubt)", "activation": "-1.47% [at 35.5 µM]"}, {"compound": "O=C1CCCC(=O)O1", "activation": "-0.756%"}, {"compound": "CC1(CO)CN(c2ccccc2)NC1=O", "note": "(stereo not given)", "activation": "-1.55%"}, {"compound": "COC(=O)CCCCCCCC(=O)OC", "activation": "0.125%"}, {"compound": "CC(C(=O)O)c1ccc2c(c1)CC(=O)c1ccccc1S2", "note": "(stereo not given)", "activation": "-0.488% [at 35.5 µM]"}, {"compound": "CCOCCOCCOCC", "activation": "-0.582%"}, {"compound": "CCCCCCCCSCC", "activation": "0.0793%"}, {"compound": "CCCCCCCCC1CCC(=O)O1", "note": "(stereo not given)", "activation": "-0.64%"}, {"compound": "O=Cc1ccc(Cl)c(Cl)c1", "activation": "-0.758%"}, {"compound": "CCOC(=O)[C@H](CCc1ccccc1)N[C@@H](C)C(=O)N1C(=O)N(C)C[C@H]1C(=O)O", "activation": "-1.25% [at 35.5 µM]"}, {"compound": "CC(C)C(=O)OCCc1ccccc1", "activation": "-0.954%"}, {"compound": "Cc1c(I)c(=O)n(-c2ccccc2)n1C", "activation": "0.744% [at 35.5 µM]"}, {"compound": "CCCCCCOC(=O)CC", "activation": "0.545%"}, {"compound": "COc1cc(N)ccc1C", "activation": "-0.237%"}, {"compound": "C[C@@H]1O[C@@H](O[C@@H]2[C@@H](O)[C@H](OCCc3ccc(O)c(O)c3)O[C@H](CO[C@@H]3O[C@H](CO)[C@@H](O)[C@H](O)[C@H]3O)[C@H]2OC(=O)/C=C/c2ccc(O)c(O)c2)[C@H](O)[C@H](O)[C@H]1O", "activation": "0.0404%"}, {"compound": "CCCCC(CC)COCCO", "note": "(stereo not given)", "activation": "-0.339%"}, {"compound": "CCCCCCCCC(=O)Cl", "activation": "-1.5%"}, {"compound": "CC(C)=O", "activation": "0.0206%"}, {"compound": "CCCOC(=O)C(C)O", "note": "(stereo not given)", "activation": "-1.23%"}, {"compound": "Oc1cn2c(n1)Nc1ccc(Cl)c(Cl)c1C2", "activation": "-0.566% [at 15.8 µM]"}, {"compound": "NNc1nnc(NN)c2ccccc12", "activation": "-1.36% [at 35.5 µM]"}, {"compound": "COc1ccc2nc(SCc3ncc(C)c(OC)c3C)[nH]c2c1", "activation": "0.851% [at 35.5 µM]"}, {"compound": "CC(C)C(=O)OCc1cccc(OC(=O)[C@@H]2N3C(=O)[C@@H](NC(=O)Cc4ccccc4)[C@H]3SC2(C)C)c1", "activation": "-0.743% [at 35.5 µM]"}, {"compound": "Cc1cccc(C)c1OCC(C)N", "note": "(stereo not given)", "activation": "-0.374% [at 35.5 µM]"}, {"compound": "CCOC(=O)CC(=O)c1ccccc1", "activation": "0.159%"}, {"compound": "C=C(C)C(=O)OCCOP(=O)(O)OCCOC(=O)C(=C)C", "activation": "-0.189%"}, {"compound": "CN=C(NC#N)Nc1ccc(C2=NNC(=O)CC2C)cc1", "note": "(stereo not given)", "activation": "0.684% [at 35.5 µM]"}, {"compound": "NS(=O)(=O)c1ccc(NC(=O)CCC(=O)O)cc1", "activation": "0.312% [at 35.5 µM]"}, {"compound": "CCOc1cc([N+](=O)[O-])c(OCC)cc1N1CCOCC1", "activation": "1.66%"}, {"compound": "C=COCCOCCOCCOC=C", "activation": "-1.32%"}]}]}
